Screening data deposited in PubChem by National Center for Advancing Translational Sciences (NCATS).
Hits are enriched below; roughly 11% of the tested compounds scored in any of these assays.
HEK293 tox = kills HEK 293 cells. hit rate 6.6% among 94,000. HEK 293 viability, ATP luminescence (CellTiter-Glo), 48-72 h. Potency, µM (top dose mostly 115 µM), for inactives: top-dose activity change, negative = cytotoxicity, hits mostly inhibitors; note: nearly all actives have a fitted effect of over 60% in size
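HEK 293 cells at 250 cells/well were exposed to compounds by pintool transfer for 48 or 72 hr at 37 degree Celsius, 5% CO2. Viability was read as ATP-coupled luminescence with CellTiter-Glo after 10 min at room temperature.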
Luciferase inh = inhibitors of firefly (Photinus pyralis) luciferase. P08659. purified P. pyralis luciferase, luminescence, biochemical. Potency, µM (titrated, usually from 115 µM), hits mostly inhibitors. hit rate 2.5% among 76,000; note: nearly all actives have a fitted effect of over 65% in size
Target sequence (P08659 whole entry, looked up): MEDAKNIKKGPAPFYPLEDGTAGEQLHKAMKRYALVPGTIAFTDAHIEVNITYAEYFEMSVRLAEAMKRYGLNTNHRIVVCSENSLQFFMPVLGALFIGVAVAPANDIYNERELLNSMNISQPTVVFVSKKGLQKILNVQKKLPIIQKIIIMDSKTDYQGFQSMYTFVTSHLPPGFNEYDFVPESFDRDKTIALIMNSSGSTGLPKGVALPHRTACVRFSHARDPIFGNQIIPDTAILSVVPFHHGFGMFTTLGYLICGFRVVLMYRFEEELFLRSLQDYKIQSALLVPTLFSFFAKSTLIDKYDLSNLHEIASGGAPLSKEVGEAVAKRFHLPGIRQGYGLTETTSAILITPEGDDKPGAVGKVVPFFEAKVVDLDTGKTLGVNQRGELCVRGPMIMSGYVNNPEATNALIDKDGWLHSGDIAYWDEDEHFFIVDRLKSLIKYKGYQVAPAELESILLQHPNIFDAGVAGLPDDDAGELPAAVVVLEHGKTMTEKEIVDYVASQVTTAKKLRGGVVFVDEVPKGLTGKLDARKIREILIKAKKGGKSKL
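Inhibitors were tested against purified firefly luciferase in a biochemical, low-substrate format (both substrates at 10uM) and luminescence measured with a CCD imager.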
3T3 cytotox = NIH 3T3 cell cytotoxicity. hit rate 4.3% among 94,000. Potency, µM (top dose mostly 96.7 µM), for the others: top-dose activity change, negative = cytotoxicity, hits mostly inhibitors. AID 1345082. NIH 3T3 viability, CellTiter-Glo ATP luminescence, 48-72 h; note: nearly all actives have a fitted effect of over 55% in size
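First NIH 3T3 cells are plated at 400 cells/well; next compound is pinned in; then plates incubate 48 or 72 hr at 37 °C; finally CellTiter-Glo is added and luminescence read after 10 min.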
NPR1 antag = human Npr1 receptor antagonism | P16066 | HEK293 hNpr1 GloSensor cGMP, ANP-stimulated luminescence | Potency, µM (highest dose often 46.3 µM), without a hit: at the highest dose activity change, negative = inhibition, actives largely listed as inhibitors | hit rate 1.6% among 76,000 | AID 1347048; calls by dose curve; note: nearly all actives have a fitted effect of over 60% in size
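Compound pre-incubated 30 min at room temperature on GloSensor-loaded HEK293 cells stably carrying hNpr1 and the pGS-40F cGMP biosensor. Stimulation uses hNppA at 0.1 nM final; luminescence is taken at baseline and 20 min post-agonist.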
Active calls of the source: *; i = inactive; u = inconclusive; x = no result given; [ ] = another dose, or the depositor's remark. Unless noted, calls come from the whole dose curve; as a rule, active = well fitted curve in the direction sought with a large enough effect; inconclusive = small, poorly fitted or top-dose-only effect, or another doubt; inactive = no such curve, though single readings can be large; an effect the other way counts as inactive or inconclusive. % is set by controls: 0 for no effect and ±100 for the full control effect; potency is the fitted concentration of half-maximal effect.

SMILES	HEK293 tox	Luciferase inh	3T3 cytotox	NPR1 antag
Cc1ccc(OCCC2CCN(C(=O)c3cc(CN4CCOCC4)on3)C2)cc1 (configuration not stated)	79µM*	i	-17%	u
CCc1nc2c(c(-c3ccc(Cl)cc3)n1)CN(Cc1ccc(C)cc1)CC2	u	i	25µM*	-1%
Cc1ccc(-c2c(C(=O)NCc3ccccn3)nc3sccn23)cc1	79µM*	x	u	x
CC(=O)Nc1ccc(CN2CCC3(CC2)CC(=O)c2ccccc2O3)cc1	-15%	i	u	0%
CC(c1cccs1)N(C)Cc1cccc2ccccc12 (configuration not stated)	112µM*	u	u	19%[70.6 µM]
COc1ccc(C(=O)N2CCCC2C(=O)N2CCC(N3CCCC3=O)CC2)cc1 (configuration not stated)	i	x	2%	x
CCNC(=O)N1CCCC1c1noc(CCC(=O)NCc2cc(F)cc(F)c2)n1 (configuration not stated)	12%	i	i	5%
COc1ccc(C(=O)Nc2ccc(-c3nnc4n3CCCC4)cc2)cc1	5%	i	-26%	-8%
COCc1ccc(CN2CCC(Oc3ccc(C(=O)NC4CCCC4)cc3Cl)CC2)o1	35µM*	i	u	-17%
O=C(c1ccc2c(c1)OCO2)N1CCC(Cc2nc(-c3ccccc3)no2)CC1	10µM*	u	u	4µM*
COc1ccc2nc(C[C@@H]3C[C@@H](C(C)C)[C@H](CNC4CCCCC4)C=C3C)[nH]c2c1	28µM*	i	22µM*	-12%[70.6 µM]
Cc1ccc(-n2c(C3CCN(C(=O)c4cccc(F)c4)CC3)n[nH]c2=O)cc1	12%	i	35µM*	3%
Cn1ncc2c(C(=O)NC3CC3)cc(-c3cc(Cl)cc(Cl)c3)nc21	i	x	i	x
COc1ccc(C(=O)N2CCCN(C)c3ccccc32)c(OC)c1	u	i	u	-22%
Fc1cc(Nc2ncc(-c3cccnc3)c3c2OCC3)cc(N2CCOCC2)c1	u	u	u	-3%[70.6 µM]
CC1(C(=O)NCCOc2ccccc2)CCCc2cnc(Nc3cccnc3)nc21 (configuration not stated)	100µM*	i	u	-16%[70.6 µM]
O=C(C[C@@H]1O[C@H](CNCc2ccc(F)cc2)[C@@H](O)[C@H]1O)NCCN1CCOCC1	i	i	u	2%[70.6 µM]
COCc1ccc2c(c1)c(OC(C)(C)C(=O)Nc1cccnc1)nn2Cc1ccccc1	u	i	u	0%[70.6 µM]
c1ccc(OCc2noc(-c3ccc(NC4CCSC4)nc3)n2)cc1 (configuration not stated)	u	u	u	-12%
COc1cccc(-c2cc(C3CCN(S(=O)(=O)c4ccc(C#N)cc4)CC3)[nH]n2)c1	28µM*	i	28µM*	u
O=C(c1cccc(Cl)c1)N1CCc2nc(-c3ccccc3)nc(-c3ccc(Cl)cc3)c2C1	28µM*	i	u	-11%
COc1ccc(-c2cc(N3CCCC(NC(=O)c4cccc(Br)c4)C3)n[nH]2)cc1 (configuration not stated)	u	u	u	-29%
O=C1Nc2ccc(-c3ccc4c(c3)OCO4)cc2C(=O)N2CCN(C(=O)c3cccs3)C[C@@H]12	32µM*	i	35µM*	6%
O=C(Cc1c[nH]c2ncc(-c3ccc(Cl)cc3)cc12)NCc1cccnc1	89µM*	u	u	-30%[70.6 µM]
Cc1nc(CN2Cc3nc(-c4cccc(C(F)(F)F)c4)ccc3OCC2=O)cs1	100µM*	i	79µM*	-2%[70.6 µM]
SMILES	HEK293 tox	Luciferase inh	3T3 cytotox	NPR1 antag
C#CCNC(=O)c1nc(-c2cccnc2)c2cnccn12	u	i	-22%[138 µM]	13%[70.6 µM]
CC1=C[C@@H](CNC(=O)COCC(=O)O)[C@H](C(C)C)C[C@H]1Cc1nc2ccc(C)cc2[nH]1	-20%[172 µM]	i	2%[174 µM]	-2%[70.6 µM]
COc1ccc(CN2CCN(c3ccnc(C)n3)CC2CCO)c(C)c1C (configuration not stated)	u	i	-13%	4%
Cc1ccc(-c2cccc(CN3CCCC(NC(=O)c4ccc(Cl)nc4)C3)c2)cc1Cl (configuration not stated)	-4%	x	-23%	x
O=C(NC1CCCCC1)C1CCCCN1Cc1ccc(-c2ccsc2)cc1 (configuration not stated)	40µM*	x	-51%	x
Fc1ccc(-c2nc(CC3CCNC3)no2)cc1 (configuration not stated)	4%	i	-14%	1%
Cc1ccc(NC(=O)Cn2nc3n(c2=O)CCCC3)c(C)c1	2%	i	-2%	4%
COc1ccc(Cn2c3c(c(=O)n2Cc2ccccc2)CCN(C(=O)Cc2cccc(Cl)c2)C3)cc1	u	i	u	-7%
O=C1NCCCCCCN(Cc2cccc(F)c2)[C@H]2CCC[C@@H]12	79µM*	i	u	-15%
COCCN1CCNc2cc(-c3ccc(Oc4ccccc4)cc3)ncc2C1	50µM*	28µM*	45µM*	u
O=C(c1ccc(Cl)cc1)N1CCC2(CC1)C(=O)NCN2CCc1ccc(Cl)cc1	40µM*	x	u	x
Cc1cc(C2CC(C(=O)NCCc3ccccc3)CN(C(=O)NC(C)C)C2)ccc1F (configuration not stated)	40µM*	i	u	3%
O=C(NCc1ccc(F)cc1)c1cc(-c2ccc[nH]2)n[nH]1	-20%	i	-26%	u
O=C(O)C1CCc2sc(C(=O)N3CCOCC3)cc2C1 (configuration not stated)	-4%	i	2%	-1%
CCCc1nc(-c2nc(C3CCOC3)no2)cs1 (configuration not stated)	0%	28µM*	1%	-8%
COc1ccc(C(=O)NC2CCN(c3nccc(Nc4ccccc4F)n3)CC2)cc1	u	x	-36%	x
COc1ccccc1Nc1ccnc(N2CCN(C(=O)c3ccccc3Cl)CC2)n1	u	x	40µM*	x
CCS(=O)(=O)N1C[C@@H](C(=O)NCc2ccc(C)o2)[C@H](c2ccncc2)C1	-5%	x	-14%	x
O=[S+]([O-])(c1cccc(C(F)(F)F)c1)N1CCC2(CC(c3cccc(C(F)(F)F)c3)=NO2)C1 (configuration not stated)	-25%	x	u	x
Cc1cccc(NC(=O)N2CCC(Cc3nncn3CC3CC3)CC2)c1	i	x	u	x
Cn1ncc2c(C(=O)NCCCc3ccccc3)cc(-c3ccc([S+](C)(=O)[O-])cc3)nc21	50µM*	x	u	x
O=C(Nc1nccs1)[C@@H]1C[C@H](c2ccc(F)cc2)N(Cc2ccccc2Cl)C1	u	i	32µM*	-3%[70.6 µM]
COc1cc(-c2ccnc3nc(Cc4ccc(F)cc4)nn23)cc(OC)c1OC	32µM*	i	u	-17%
CCN1c2cc(C(=O)Nc3ccc(OC)c(F)c3)ccc2C(=O)N2CCCCCC21 (configuration not stated)	u	i	u	-19%
N#Cc1cccnc1N1CCCC(CO)(CCCc2ccccc2)C1 (configuration not stated)	u	i	u	-3%
